The panel holds about 83,000 compounds, 20% with a hit somewhere; the sample as a whole holds those more often.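 Cells were grown in 96-well plates and exposed to the test compound at a single concentration for 48 hours; results are reported as percent growth, with values below 10 considered active.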 Unmarked numbers belong to inactive results. Calls of active or inactive are those of the source.

The test system of the first assay is NCI-H460 lung. As to the kind of experiment: NCI-60 one-dose screen, 48 h (100 = growth as untreated, 0 = no growth, -100 = all killed). To be noted: 10 µM.
As for `O=C1CC(=O)N(C(=O)c2nn(-c3ccc(Cl)cc3)cc2O)N1`, the growth is 27.4%.
Still for that read-out and setting: under `COc1ccc2c(c1)C(=O)/C(=C/c1ncc([N+](=O)[O-])n1C)O2` stands -42.6% (active); under `S=C1N(c2ccccc2)CN(C2CCCCC2)CN1c1ccccc1`, 105%.
The same measure, in the same setting: under `COc1cc2cc(Oc3ccc(NC(=O)c4ccc(Cl)c(C(F)(F)F)c4)cc3)c(C)nc2cc1OC` stands 19.7%.
On the same count and under the same terms, as for `O=C(N/N=C/c1c(Cl)cccc1Cl)c1ccccc1Nc1cccc(C(F)(F)F)c1`, the figure is 88.6%; as for `O=C1/C(=C/c2ccc([N+](=O)[O-])s2)Oc2cc(Cl)ccc21`, 1.6% (active).
For the compound `N#Cc1cnn(C(=O)c2nn(-c3ccc(Cl)cc3)cc2O)c1N`, the growth is 3.09% (active).
For `O=C(CCC(C(=O)c1ccccc1)c1ccccc1)c1ccccc1` (stereo not given), the growth was 76.2%.
The same measure, in the same setting: as for `O=C1c2c(c(=O)[nH]c3ccccc23)CCN1Cc1ccccc1`, the figure is 108%; as for `Cc1ccc(C2NC(=S)N3C(c4ccc(C)cc4)NC(=S)N23)cc1` (stereo not given), 9.7% (active).
Same read-out and setting: as for `COc1cc(-c2ccc(N=Nc3ccc4c(S(=O)(=O)O)ccc(N)c4c3O)c(OC)c2)ccc1N=Nc1ccc2c(S(=O)(=O)O)ccc(N)c2c1O`, the figure is 108%; as for `c1ccc(/C(=N\Nc2ccc3ccccc3n2)c2ccccn2)cc1`, 5.49% (active).
Still for that read-out and setting: under `COc1ccc(C2CC(c3cc(OC)c(OC)c(OC)c3)=NN2)cc1` (stereo not given) stands 51.5%; under `CSc1nc2c(c(=O)n1C)CN(Cc1ccccc1)C(=O)CN2`, 106%; under `COc1ccc(C(=O)c2cc3c(OC)c(OC)c(OC)cc3[nH]2)cc1`, 16.8%.
For `COc1cc2c(Nc3ccc(-c4ccc(N)cc4)cc3)ncnc2c(OC)c1OC`, the growth is 19.9%.
On the same count and under the same terms, under `COc1ccc(N(C)c2ncnc3occ(C)c23)cc1` stands 2.75% (active); under `O=C1/C=C/[C@@H](O)[C@@H]2C[C@@H](O)C[C@H]2/C=C/CCC[C@H](CCc2ccc(C(F)(F)F)cc2)O1`, 9.42% (active); under `COc1ccc2c(c1)C(=O)/C(=C/c1ccc([N+](=O)[O-])o1)O2`, -46.8% (active).
On the same count and under the same terms, under `Nc1ccc(CC[C@H]2CCC/C=C/[C@@H]3C[C@H](O)C[C@H]3[C@H](O)/C=C/C(=O)O2)cc1` stands 10.5%; under `COc1ccc(/C=C2\CCCC3C2=Nc2ccccc2NC3c2ccc(OC)cc2)cc1` (stereo not given), 94.8%; under `NC1=NC(c2ccccc2)C2=C(N1)/C(=C/c1ccccc1)CCC2` (stereo not given), 98.9%.
On the same count and under the same terms, under `Cc1c2c(nn1C(=O)c1nn(-c3ccc(Cl)cc3)cc1O)-c1ccccc1CC2` stands 9.48% (active); under `COc1nc2c(c(=O)n1C)CN(c1ccccc1)C(=O)C(C)N2` (stereo not given), 104%.
Take `COc1cccc2ccc(CC(O)(c3ccccc3)c3ccccc3)nc12`: the growth is 90.8%.
On the same count and under the same terms, under `CC(=O)Nc1ccc(S(=O)(=O)N/N=C(\C)c2ccc(C)cc2C)cc1` stands 106%; under `O=C(CSc1nnc(-c2cccnc2SCc2ccccc2)o1)Nc1nc(Cl)cc(Cl)n1`, 105%.
The same measure, in the same setting: under `CCN(CC)c1ccc(/C=C2\SC(=O)C(Nc3nnc(-c4cccnc4SCc4ccccc4)o3)C2=O)cc1` (stereo not given) stands 3.5% (active).
Still for that read-out and setting: as for `c1ccc(CSc2ncccc2-c2nnc(SCCN3CCOCC3)o2)cc1`, the figure is 122%.
Turning to `CC(=O)C1N=NCC1c1ccccc1` (stereo not given), the growth is 98.8%.
On to `CS(=O)(=O)c1nccc(-c2c(-c3cccc(OCc4ccc(F)cc4)c3)nc3sccn23)n1`, for which the growth is 98.8%.
Still for that read-out and setting: as for `Cc1ccc(NC(=S)NNC(=S)Nc2ccc(C)cc2)cc1`, the figure is 89.4%; as for `Nc1ncc(-c2cnn(C3CCNCC3)c2)cc1-c1nc2ccccc2o1`, -0.928% (active); as for `O=C(CNc1nnc(-c2cccnc2SCc2ccccc2)s1)Nc1nc(Cl)cc(Cl)n1`, 123%.
Same read-out and setting: under `CS(=O)(=O)c1nccc(-c2c(-c3cccc(OCCc4ccccc4)c3)nc3sccn23)n1` stands 106%; under `NC1=NC(c2ccc(Cl)cc2)C2=C(N1)/C(=C/c1ccc(Cl)cc1)CCC2` (stereo not given), 91.3%.
For the compound `COc1cc2cc(Oc3ccc(NC(=O)c4cccc(C(F)(F)F)c4)cc3)c(C)nc2cc1OC`, the growth was 28.3%.
Same read-out and setting: as for `COc1cc2cc(Oc3ccc(NC(=O)c4ccccc4)cc3)c(C)nc2cc1OC`, the figure is 94.8%; as for `COc1ccc(Nc2cnc3cc(NS(=O)(=O)c4ccc(C)cc4)ccc3n2)cc1`, 84.4%.
On the same count and under the same terms, as for `CCOC(=O)c1cc(C(=O)c2cc(OC)c(OC)c(OC)c2)n2ncc3ccccc3c12`, the figure is 51.3%.

For another assay, the system named is HOP-92 NSCLC. The assay is described as above. To be noted: 10 µM.
On to `Cc1ccc(C2NC(=S)N3C(c4ccc(C)cc4)NC(=S)N23)cc1` (stereo not given), for which the growth was -3.05% (active).
Still for that read-out and setting: under `CC(=O)C1N=NCC1c1ccccc1` (stereo not given) stands 73.8%.
On to `CCOC(=O)c1cc(C(=O)c2cc(OC)c(OC)c(OC)c2)n2ncc3ccccc3c12`, for which the growth was 81.6%.

In the next assay the test system is NCI-H522 lung. The assay is described as above. The conditions noted are these: 10 µM.
Take `O=C1CC(=O)N(C(=O)c2nn(-c3ccc(Cl)cc3)cc2O)N1`: the growth was 5.35% (active).
The same measure, in the same setting: as for `COc1ccc2c(c1)C(=O)/C(=C/c1ncc([N+](=O)[O-])n1C)O2`, the figure is -51.5% (active); as for `S=C1N(c2ccccc2)CN(C2CCCCC2)CN1c1ccccc1`, -29.7% (active).
For the compound `COc1cc2cc(Oc3ccc(NC(=O)c4ccc(Cl)c(C(F)(F)F)c4)cc3)c(C)nc2cc1OC`, the growth was 20.3%.
Same read-out and setting: as for `O=C(N/N=C/c1c(Cl)cccc1Cl)c1ccccc1Nc1cccc(C(F)(F)F)c1`, the figure is 84.9%.
Still for that read-out and setting: as for `O=C1/C(=C/c2ccc([N+](=O)[O-])s2)Oc2cc(Cl)ccc21`, the figure is -78.2% (active); as for `N#Cc1cnn(C(=O)c2nn(-c3ccc(Cl)cc3)cc2O)c1N`, -13.7% (active).
Still for that read-out and setting: as for `O=C(CCC(C(=O)c1ccccc1)c1ccccc1)c1ccccc1` (stereo not given), the figure is 3.51% (active).
As for `O=C1c2c(c(=O)[nH]c3ccccc23)CCN1Cc1ccccc1`, the growth is 90.6%.
Still for that read-out and setting: under `COc1cc(-c2ccc(N=Nc3ccc4c(S(=O)(=O)O)ccc(N)c4c3O)c(OC)c2)ccc1N=Nc1ccc2c(S(=O)(=O)O)ccc(N)c2c1O` stands 105%.
On the same count and under the same terms, under `c1ccc(/C(=N\Nc2ccc3ccccc3n2)c2ccccn2)cc1` stands -2.13% (active); under `COc1ccc(C2CC(c3cc(OC)c(OC)c(OC)c3)=NN2)cc1` (stereo not given), 53.3%; under `CSc1nc2c(c(=O)n1C)CN(Cc1ccccc1)C(=O)CN2`, 79.6%.
For `COc1ccc(C(=O)c2cc3c(OC)c(OC)c(OC)cc3[nH]2)cc1`, the growth was 25.4%.
For `COc1cc2c(Nc3ccc(-c4ccc(N)cc4)cc3)ncnc2c(OC)c1OC`, the growth was 48.6%.
Same read-out and setting: under `COc1ccc(N(C)c2ncnc3occ(C)c23)cc1` stands -37.7% (active); under `O=C1/C=C/[C@@H](O)[C@@H]2C[C@@H](O)C[C@H]2/C=C/CCC[C@H](CCc2ccc(C(F)(F)F)cc2)O1`, -58.5% (active); under `COc1ccc2c(c1)C(=O)/C(=C/c1ccc([N+](=O)[O-])o1)O2`, -85% (active).
Same read-out and setting: as for `Nc1ccc(CC[C@H]2CCC/C=C/[C@@H]3C[C@H](O)C[C@H]3[C@H](O)/C=C/C(=O)O2)cc1`, the figure is -46.6% (active); as for `COc1ccc(/C=C2\CCCC3C2=Nc2ccccc2NC3c2ccc(OC)cc2)cc1` (stereo not given), 6.67% (active); as for `NC1=NC(c2ccccc2)C2=C(N1)/C(=C/c1ccccc1)CCC2` (stereo not given), 48.4%.
The same measure, in the same setting: as for `Cc1c2c(nn1C(=O)c1nn(-c3ccc(Cl)cc3)cc1O)-c1ccccc1CC2`, the figure is -8.04% (active); as for `COc1nc2c(c(=O)n1C)CN(c1ccccc1)C(=O)C(C)N2` (stereo not given), 84.6%.
Take `COc1cccc2ccc(CC(O)(c3ccccc3)c3ccccc3)nc12`: the growth is 93.5%.
Still for that read-out and setting: under `CC(=O)Nc1ccc(S(=O)(=O)N/N=C(\C)c2ccc(C)cc2C)cc1` stands 91.1%; under `O=C(CSc1nnc(-c2cccnc2SCc2ccccc2)o1)Nc1nc(Cl)cc(Cl)n1`, 83.1%; under `CCN(CC)c1ccc(/C=C2\SC(=O)C(Nc3nnc(-c4cccnc4SCc4ccccc4)o3)C2=O)cc1` (stereo not given), -17.6% (active).
Take `c1ccc(CSc2ncccc2-c2nnc(SCCN3CCOCC3)o2)cc1`: the growth was 105%.
Regarding `CS(=O)(=O)c1nccc(-c2c(-c3cccc(OCc4ccc(F)cc4)c3)nc3sccn23)n1`, the growth is 24.4%.
Still for that read-out and setting: under `Cc1ccc(NC(=S)NNC(=S)Nc2ccc(C)cc2)cc1` stands 32.7%.
Same read-out and setting: as for `Nc1ncc(-c2cnn(C3CCNCC3)c2)cc1-c1nc2ccccc2o1`, the figure is 19.7%; as for `O=C(CNc1nnc(-c2cccnc2SCc2ccccc2)s1)Nc1nc(Cl)cc(Cl)n1`, 102%; as for `CS(=O)(=O)c1nccc(-c2c(-c3cccc(OCCc4ccccc4)c3)nc3sccn23)n1`, 90.5%.
The same measure, in the same setting: as for `NC1=NC(c2ccc(Cl)cc2)C2=C(N1)/C(=C/c1ccc(Cl)cc1)CCC2` (stereo not given), the figure is 19.1%; as for `COc1cc2cc(Oc3ccc(NC(=O)c4cccc(C(F)(F)F)c4)cc3)c(C)nc2cc1OC`, 28.9%.
On to `COc1cc2cc(Oc3ccc(NC(=O)c4ccccc4)cc3)c(C)nc2cc1OC`, for which the growth is 7.6% (active).
On the same count and under the same terms, under `COc1ccc(Nc2cnc3cc(NS(=O)(=O)c4ccc(C)cc4)ccc3n2)cc1` stands 36.1%.
